Bioassay records as filed in PubChem BioAssay.
Compounds with a hit are over-represented: about 0.94% of the library has one in this group of screens.
Vc quorum ag-1: inducers of Vibrio cholerae quorum light production without autoinducers; V. cholerae BH1578 lux reporter, luminescence, 6 h; activation, % at 18.7 µM; 350,000 tested, 0.16% active; in the data active = activation mostly above about 9.7%, no sharp cut-off
SSB-PriA inh: K. pneumoniae PriA-SSBct interaction inhibition. AlphaScreen SSBct-PriA binding, biotinylated peptide. inhibition, % at 33 µM. 430,000 tested, 0.6% active; in the data active = inhibition mostly above about 37%, no sharp cut-off; inactive = mostly below about 20%
Mtb hypoxia rep: reduces hypoxia-regulated biosensor signal in M. tuberculosis. M. tuberculosis hypoxia-regulated fluorescent reporter, fluorescence. fluorescence inhibition, % (concentration not given with the values). 300,000 tested, 0.1% active; in the data active = fluorescence inhibition mostly above about 23%, no sharp cut-off; inactive = mostly below about 17%
MazF activator: activators of E. coli MazEF toxin-antitoxin RNase. activation, % at 20 µM. AID 504720. 350,000 tested, 0.32% active. FAM/BHQ RNA-DNA oligo cleavage fluorescence, 5 h; in the data active = activation above about 50%
Target sequence (P0AE70 whole entry, looked up): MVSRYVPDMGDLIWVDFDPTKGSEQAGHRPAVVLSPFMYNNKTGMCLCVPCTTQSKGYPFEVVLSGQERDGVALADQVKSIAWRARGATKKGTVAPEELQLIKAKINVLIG
Vc quorum ag-2: induces V. cholerae light production without autoinducers | shares compounds with Vc quorum ag-1 | V. cholerae BH1578 lux reporter, luminescence, 6 h | activation, % at 50 µM | 620 tested, under 10 active; call rule not given here
Of the large screens only hits and unclear results are named; the others gave an inactive call (follow-up assays come after a bar, where shown); ! = not active in a repeat.

COc1ccc(NC(=S)Nc2nc(CC(=O)Nc3ccccc3OC)cs2)cc1	none
Cc1cccc(C)c1N=C1NN=C(c2ccccc2F)CS1	none
O=C(NN=C(c1ccccc1)c1ccccn1)c1ccccc1	none (no result: Mtb hypoxia rep)
C=CCCC(=O)NCC(OC)c1ccco1 (stereo not drawn)	none (no result: Vc quorum ag-1, Mtb hypoxia rep, MazF activator)
Cc1cc(C)c2sc(N(CCCN(C)C)C(=O)c3ccc(S(=O)(=O)N4CCCc5ccccc54)cc3)nc2c1	SSB-PriA inh 47! (no result: Mtb hypoxia rep)
NC(=S)NN=C(c1ccccc1)c1ccccc1	none
CCN1CCN(C(=O)c2ccc(COc3cccc(Cl)c3)o2)CC1	none
Cc1ccc2sc(N(CCCN(C)C)C(=O)c3nc4ccccc4s3)nc2c1C	none
O=C(NCCCn1ccnc1)C(=O)NCc1ccccc1Cl	SSB-PriA inh 85 (no result: Vc quorum ag-1, Mtb hypoxia rep, MazF activator)
S=C(NN=C(c1ccccc1)c1ccccn1)N(Cc1ccccn1)Cc1ccccn1	SSB-PriA inh 74 (no result: Mtb hypoxia rep)
COc1cccc2cc(S(=O)(=O)c3cccc(C#N)c3)c(=O)oc12	none (no result: Vc quorum ag-1, Mtb hypoxia rep, MazF activator)
COc1cccc([C@H](CNC(=O)c2cccc(N(C)C)c2)OC)c1	none (no result: Vc quorum ag-1, Mtb hypoxia rep, MazF activator)
CO[C@@H](CNC(=O)c1ccc2ncsc2c1)c1ccccc1Cl	none (no result: Vc quorum ag-1, Mtb hypoxia rep, MazF activator)
COc1ccccc1NC(=O)Cc1csc(NC(=S)Nc2ccccc2)n1	none | Vc quorum ag-2 inactive
Cc1ccsc1C=NNc1nc(=O)[nH]nc1C	SSB-PriA inh 67 (no result: Vc quorum ag-1, MazF activator)
NC(=S)N/N=C(\c1ccccc1)c1ccccn1	SSB-PriA inh active (no result: Vc quorum ag-1, Mtb hypoxia rep, MazF activator)
O=C(Nc1ccc(-n2nncc2-c2ccco2)cc1)c1cc2ccccc2oc1=O	SSB-PriA inh 46
CCCn1nnnc1SCC(=O)c1ccc2c(c1)OCCO2	Vc quorum ag-1 65 (no result: Mtb hypoxia rep) | Vc quorum ag-2 inactive
O=C(CCCC(=O)N/N=C\c1ccccn1)N/N=C\c1ccccn1	none (no result: SSB-PriA inh, Mtb hypoxia rep)
CCCn1nc(-c2ccccc2)c2nc3ccccc3nc21	MazF activator active (no result: Vc quorum ag-1, Mtb hypoxia rep)
Cn1nnnc1SCC(=O)c1ccc2c(c1)OCCO2	none
Cc1ccccc1NC(=O)Cn1nc2ccc(SC3CCCCC3)nn2c1=O	none (no result: Vc quorum ag-1, Mtb hypoxia rep, MazF activator)
Cc1ccc(C(=O)NCCn2cc(SCC(=O)N3CCOCC3)c3ccccc32)cc1	none
CC1=C(SCCC#N)S/C(=C2\SC(C)=C(SCCC#N)S2)S1	SSB-PriA inh 54
CC(=O)c1ccc(Oc2cc(C)nc(NCc3ccccc3)n2)cc1	Vc quorum ag-1 25 (no result: Mtb hypoxia rep) | Vc quorum ag-2 inactive
Cc1ccc(S(=O)(=O)Nc2c(C)n(C)n(-c3ccccc3)c2=O)cc1C(=O)OC(C)C(=O)N(C)c1ccccc1 (stereo not drawn)	none
Cc1n[nH]c(=O)nc1NN=Cc1ccc(O)c([N+](=O)[O-])c1	none (no result: Vc quorum ag-1, MazF activator)
O=C(Oc1ccc2c(c1)O/C(=C\c1ccncc1)C2=O)c1ccccc1	MazF activator 220
O=C(CCCNS(=O)(=O)c1ccc(F)cc1)NCc1cccnc1	none (no result: Vc quorum ag-1, Mtb hypoxia rep, MazF activator)
CC(C)(C)NC(=O)CSc1cccc2cccnc12	none (no result: Vc quorum ag-1, Mtb hypoxia rep, MazF activator)
CCn1nc(-c2ccccc2)c2nc3ccccc3nc21	MazF activator 786 (no result: Mtb hypoxia rep)
O=C(O)CSc1cccc2cccnc12	SSB-PriA inh 65! (no result: Mtb hypoxia rep)
O=S(=O)(c1cccnc1)N1CCC(N2CCCC2CO)CC1 (stereo not drawn)	none (no result: Vc quorum ag-1, Mtb hypoxia rep, MazF activator)
Cn1nc(CNC(=O)COc2ccc(Cl)cc2Cl)cc1-c1cccs1	none (no result: Vc quorum ag-1, Mtb hypoxia rep, MazF activator)
C#CCN1C(=O)C2(C(C#N)=C(N)OC(C)=C2C(=O)OCc2ccccc2)c2ccccc21 (stereo not drawn)	none
CCN1CCN(C(=O)c2ccc(COc3ccc(Cl)cc3)o2)CC1	none | Vc quorum ag-2 inactive
Cn1ccc(-c2nnc(NC(=O)C3CC3)o2)n1	none (no result: Vc quorum ag-1, Mtb hypoxia rep, MazF activator)
Cc1n[nH]c(C)c1N1C(=O)c2cccc3c(N4CCCCCC4)ccc(c23)C1=O	MazF activator 670
Cc1nnc2ccc(-c3cccc(NC(=O)c4cc(-c5ccco5)[nH]n4)c3)nn12	none (no result: Vc quorum ag-1, Mtb hypoxia rep, MazF activator)
O=C(NCCCn1ccnc1)c1cc2n(n1)CCCO2	SSB-PriA inh 34 (no result: Vc quorum ag-1, Mtb hypoxia rep, MazF activator)
Cc1ccccc1C1C(C#N)=C2N=C(N)c3c(sc4c3CCCCC4)N2C2=C1C(=O)CC(C)(C)C2 (stereo not drawn)	MazF activator 165
Cc1cc(NC2CCCCC2)nc(-c2ccccc2O)n1	Vc quorum ag-1 17 | Vc quorum ag-2 inactive
S=C(NN=Cc1ccccn1)N(Cc1ccccn1)Cc1ccccn1	SSB-PriA inh 96 (no result: Vc quorum ag-1, Mtb hypoxia rep)
CC1(C)CC(=O)C(=C(O)Cc2ccccc2)C(=NCCCCCC(=O)O)C1	none (no result: Vc quorum ag-1, Mtb hypoxia rep, MazF activator)
